A short description of experiment [1]: qHTS assay to identify small molecule antagonists of the thyroid receptor (TR) signaling pathway - cell viability counter screen (AID 743064). Note: nearly all actives have a fitted effect of over 50% in size. In short, it runs like this: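 Fluorescence from CellTiter-Fluor, added after 23.5 h exposure at 37 °C, reported viability of GH3.TRE-Luc cells co-treated with compound and 1 nM T3. Measured in the same wells as the luciferase TR readout.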
Background: In qHTS, concentration-response curves come from the screen itself.

The nature of experiment [2]: qHTS assay to identify small molecule antagonists of the thyroid receptor (TR) signaling pathway (AID 743065). Note: series mostly up to about 70 µM; nearly all actives have a fitted effect of over 55% in size. In short, it runs like this:
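Antagonism measured as loss of luciferase signal in GH3 cells stably carrying a TRE-luciferase reporter, co-treated with compound and T3 (1 nM final) for 23.5 h at 37 C. Viability was read in the same well by CellTiter-Fluor.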

The test system of experiment [3] is thyroid hormone receptor (rat, GH3 cells). The experiment in a line: qHTS assay to identify small molecule agonists of the thyroid receptor (TR) signaling pathway (AID 743066; calls by dose curve; note: potency is the fitted concentration of half-maximal effect).
Experiment [4] deals with Estrogen receptor (Homo sapiens) (UniProt P03372). Nature of the experiment: qHTS assay to identify small molecule antagonists of the estrogen receptor alpha (ER-alpha) signaling pathway (AID 743069; active = well fitted curve in the direction sought with a large enough effect in the signal ratio in the repeat runs, not every such curve was filed as active; the % refers to the signal ratio). A digest of the protocol: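 Fluorescence intensity from a beta-lactamase FRET substrate served as the read-out. Cells: HEK293 with stably integrated ER-alpha-UAS-bla reporter. Agonist 17beta-estradiol was co-added with compounds; incubation 18 hr at 37C, substrate 2 hr at room temperature.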

Experiment [5] can be described thus: qHTS assay to identify small molecule antagonists of the estrogen receptor alpha (ER-alpha) signaling pathway - cell viability counter screen (AID 743074; calls by dose curve; note: nearly all actives have a fitted effect of over 45% in size).
The target in experiment [6] is Estrogen receptor (Homo sapiens) (UniProt P03372). The experiment in a line: qHTS assay to identify small molecule agonists of the estrogen receptor alpha (ER-alpha) signaling pathway (AID 743075; calls by dose curve).
The target is the same in experiment [7]. The experiment in a line: qHTS assay to identify small molecule agonists of the estrogen receptor alpha (ER-alpha) signaling pathway using the BG1 cell line (AID 743079). Note: nearly all actives have a fitted effect of over 20% in size. Note: potency is the fitted concentration of half-maximal effect.
Experiment [8] is described as follows: qHTS assay to identify small molecule antagonists of the estrogen receptor alpha (ER-alpha) signaling pathway using the BG1 cell line (AID 743080; calls by dose curve; note: series mostly up to about 70 µM; nearly all actives have a fitted effect of over 25% in size). In short, it runs like this: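 Antagonist mode: compounds in DMSO were pinned onto BG1-Luc-4E2 cells alongside 17beta-estradiol agonist, incubated 21.5 h, and ERE-driven luciferase measured with ONE-Glo. Cytotoxicity was multiplexed using CellTiter-Fluor fluorescence.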

Experiment [9] can be described thus: qHTS assay to identify small molecule antagonists of the estrogen receptor alpha (ER-alpha) signaling pathway using the BG1 cell line - cell viability counter screen (AID 743081).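 Note: compound given together with 17beta-estradiol as the ER stimulus; series mostly up to about 70 µM; nearly all actives have a fitted effect of over 45% in size.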
The next experiment deals with Aromatase (Homo sapiens) (UniProt P11511). Nature of the experiment: qHTS assay to identify aromatase inhibitors (AID 743083). Note: series mostly up to about 70 µM; nearly all actives have a fitted effect of over 55% in size.

Several values for one entry are separate records, joined by “and”; a condition that tells them apart may be missing. Equal entries are not always repeated. Results filed as inconclusive are left out. The source holds several records for some structures; these can differ, active in one and inactive in another. Activity calls are given as the source filed them. Unless noted, calls come from the whole dose curve; as a rule, active = well fitted curve in the direction sought with a large enough effect in the repeat runs; inconclusive = weak or mixed curves; inactive = no such curve, though single readings can be large; an effect the other way counts as inactive or inconclusive.

Chain of Aromatase (Homo sapiens) (P11511 whole entry, looked up): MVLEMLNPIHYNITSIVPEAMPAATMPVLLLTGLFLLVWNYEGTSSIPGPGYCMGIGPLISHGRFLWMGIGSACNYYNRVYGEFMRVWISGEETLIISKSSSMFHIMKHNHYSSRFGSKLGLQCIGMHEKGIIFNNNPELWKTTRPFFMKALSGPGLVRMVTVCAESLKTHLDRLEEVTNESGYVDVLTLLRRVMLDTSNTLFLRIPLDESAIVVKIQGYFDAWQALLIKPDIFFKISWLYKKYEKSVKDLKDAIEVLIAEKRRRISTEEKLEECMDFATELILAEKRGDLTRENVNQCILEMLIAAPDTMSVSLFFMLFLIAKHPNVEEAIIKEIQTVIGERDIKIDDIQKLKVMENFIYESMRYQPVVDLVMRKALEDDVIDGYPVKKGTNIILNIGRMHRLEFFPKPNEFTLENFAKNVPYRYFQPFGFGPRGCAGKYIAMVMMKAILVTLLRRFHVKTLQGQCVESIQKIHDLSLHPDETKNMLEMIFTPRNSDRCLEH
Chain of Estrogen receptor (Homo sapiens) (P03372 whole entry, looked up): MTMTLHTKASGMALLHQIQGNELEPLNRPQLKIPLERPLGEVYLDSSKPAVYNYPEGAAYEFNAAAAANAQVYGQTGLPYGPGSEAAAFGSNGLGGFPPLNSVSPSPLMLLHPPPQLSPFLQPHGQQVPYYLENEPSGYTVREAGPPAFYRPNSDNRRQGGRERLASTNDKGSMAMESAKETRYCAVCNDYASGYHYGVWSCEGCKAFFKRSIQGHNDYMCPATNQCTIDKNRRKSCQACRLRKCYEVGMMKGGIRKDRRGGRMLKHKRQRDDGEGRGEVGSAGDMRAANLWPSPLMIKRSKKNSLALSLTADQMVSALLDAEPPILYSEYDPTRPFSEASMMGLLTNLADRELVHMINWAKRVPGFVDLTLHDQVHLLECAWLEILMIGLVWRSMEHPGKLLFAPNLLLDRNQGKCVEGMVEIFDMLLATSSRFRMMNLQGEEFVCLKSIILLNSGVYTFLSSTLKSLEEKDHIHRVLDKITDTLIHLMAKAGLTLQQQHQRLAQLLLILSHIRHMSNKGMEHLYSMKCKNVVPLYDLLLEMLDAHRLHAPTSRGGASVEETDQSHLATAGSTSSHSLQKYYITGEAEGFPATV

On to `Cc1cc(O)ccc1Cl`, for which the Potency result (in experiment [1]; in experiment [2]; in experiment [4]; with Aromatase (Homo sapiens)) was “inactive” in each case. Moreover, the Potency entry in experiment [3] is “inactive and 27.3 µM (active)”; in experiment [7] it was “inactive and 62.2 µM (active)”. The result in [5], in experiment [6], in experiment [8] and in experiment [9] was inactive.
Turning to `O=[N+]([O-])c1cc([As](=O)(O)O)ccc1O`, the Potency entry (in experiment [1]; in [2]; in experiment [3]; in experiment [4]; in experiment [7]; with Aromatase (Homo sapiens)) was “inactive” each time. For the same compound, the outcome in [5], in experiment [6], in [8] and in experiment [9] was inactive.
For the compound `CCSC(=O)N1CCCCCC1`, the Potency result (in experiment [1]; in experiment [2]; in experiment [3]; in experiment [4]; in experiment [7]; in the experiment with Aromatase (Homo sapiens)) was “inactive” throughout. The compound was classed as inactive in [5], in experiment [6], in [8] and in [9].
`COP(=S)(OC)Oc1ccc(SC)c(C)c1`: the Potency result (in [1]; in experiment [2]; in experiment [3]; in experiment [4]; with Aromatase (Homo sapiens)) was “inactive” in each case. Also, the compound was called inactive in experiment [5], in experiment [6], in experiment [8] and in [9]. Also, the Potency in experiment [7] is 48 µM (active).
For `Nc1ccc([As](=O)(O)O)cc1`, the Potency result (in [1]; in experiment [2]; in experiment [3]; in [4]; in experiment [7]; in the experiment with Aromatase (Homo sapiens)) was “inactive” in each case. Also, the compound was classed as inactive in [5], in experiment [6], in experiment [8] and in experiment [9].
`CC(C)CCCCCCOC(=O)c1ccccc1C(=O)OCCCCCCC(C)C`: the Potency result (in [1]; in experiment [2]; in [3]; in [4]; in experiment [7]; with Aromatase (Homo sapiens)) was “inactive” each time. In addition, the outcome in experiment [5], in experiment [6], in experiment [8] and in experiment [9] was inactive.
`O=C/C=C/c1ccccc1`: the Potency entry (in [1]; in experiment [2]; in experiment [3]; in [4]; with Aromatase (Homo sapiens)) was “inactive” each time. Also, the call in [5], in [6], in experiment [8] and in [9] was inactive. Also, the Potency result in [7] is “inactive and 61.1 µM (active)”.
For the compound `O=[N+]([O-])c1ccc(Cl)c(Cl)c1`, the Potency result (in [1]; in [2]; in experiment [3]; in [4]; in [7]; with Aromatase (Homo sapiens)) was “inactive” throughout. The call in [5], in [6], in experiment [8] and in experiment [9] was inactive.
Consider `CC12CC1(C)C(=O)N(c1cc(Cl)cc(Cl)c1)C2=O` (configuration not stated), for which the Potency result (in [1]; in experiment [2]; in [3]; with Aromatase (Homo sapiens)) was “inactive” each time. Further, the call in experiment [5] and in experiment [9] was inactive.
Consider `CCNc1nc(Cl)nc(NC(C)C)n1`, for which the Potency result (in experiment [1]; in experiment [2]; in experiment [3]; in experiment [4]; in [7]; with Aromatase (Homo sapiens)) was “inactive” each time. The call in experiment [5], in [6], in [8] and in experiment [9] was inactive.
On to `CN(C)C(=O)Nc1cccc(C(F)(F)F)c1`, for which the Potency result (in experiment [1]; in [2]; in experiment [3]; with Aromatase (Homo sapiens)) was “inactive” in each case. Further, the call in [5] and in experiment [9] was inactive.
On to `C=CC(=O)OCCCCCC(C)C`, for which the Potency result (in experiment [1]; in experiment [2]; in experiment [3]; in experiment [4]; in the experiment with Aromatase (Homo sapiens)) was “inactive” each time. In addition, the outcome in experiment [5], in experiment [6], in experiment [8] and in [9] was inactive. For the same compound, the Potency in experiment [7] was 80.9 µM (active) and inactive.
Regarding `CNC(=O)Oc1cccc2ccccc12`, the Potency entry (in experiment [1]; in experiment [2]; in experiment [3]; in experiment [4]; in experiment [7]; with Aromatase (Homo sapiens)) was “inactive” in each case. The compound was classed as inactive in experiment [5], in experiment [6], in experiment [8] and in experiment [9].
For `N#Cc1cccc(C#N)c1`, the Potency entry (in [1]; in [2]; in experiment [3]; in the experiment with Aromatase (Homo sapiens)) was “inactive” each time. The outcome in experiment [5] and in experiment [9] was inactive.
Turning to `OCc1ccco1`, the Potency entry (in [1]; in experiment [2]; in [3]; in experiment [4]; in experiment [7]; with Aromatase (Homo sapiens)) was “inactive” in each case. For the same compound, the compound was classed as inactive in experiment [5], in [6], in [8] and in [9].
In the case of `Cc1cccc(N)c1`, the Potency result in experiment [1], in experiment [2], in experiment [3], in [4] and in experiment [7] was “inactive” throughout. The result in experiment [5], in [6], in [8] and in experiment [9] was inactive.
For the compound `O=C(O)C(Br)Br`, the Potency result (in experiment [1]; in experiment [2]; in experiment [3]; in experiment [4]; in experiment [7]; with Aromatase (Homo sapiens)) was “inactive” in each case. Further, the compound was classed as inactive in experiment [5], in [6], in experiment [8] and in [9].
As for `CCCOC(=O)c1ccccc1C(=O)OCCC`, the Potency result (in experiment [1]; in experiment [2]; in [3]; in experiment [4]; in experiment [7]; with Aromatase (Homo sapiens)) was “inactive” throughout. Besides, the result in [5], in experiment [6], in experiment [8] and in experiment [9] was inactive.
For `OCC(O)CCl` (configuration not stated), the Potency entry (in experiment [1]; in experiment [2]; in [3]; in experiment [4]; in experiment [7]; with Aromatase (Homo sapiens)) was “inactive” each time. The call in [5], in [6], in [8] and in experiment [9] was inactive.

The values above are taken from PubChem BioAssay (Tox21).
